Assay results published in ChEMBL document CHEMBL3988442, “University of Dundee, Small-Polar-MMV Screening Library” (2021).
The whole screen tested about 48,000 compounds, of which about 13,000 (27%) showed an effect of 50% or more. This is one part of the list.

What follows are compounds tested on Wolbachia pipientis (assay: Anti-Wolbachia Cell-Based Screen). Conditions: 5 µM.
Assay type: functional
Parameters: scale not given: in the data most compounds retested in dose-response had high values

First: CNC(=O)Cc1noc(-c2cc3c(s2)CCC(C)(C)C3)n1
Second: Cn1nc2c(cc1=O)CN(Cc1nc(C3CC3)no1)CC2
The “Percent Effect” value of the first is lower: -4.639% for the first, 27.59% for the second.

First: O=C(O)c1cccc(CN2CCCC(c3ccn[nH]3)C2)c1 (stereo unspecified)
Second: O=C(O)c1cccc(CN2CCCC(Cc3ccn[nH]3)C2)c1 (stereo unspecified)
The “Percent Effect” value of the first is lower: 109.3% for the first, 127.8% for the second.

First: CC(C)(C)OC(=O)NC1CCCN(Cc2cccc(O)c2)C1 (stereo unspecified)
Second: O=C(O)c1ccc(CN2CCCC(Cc3ccn[nH]3)C2)cc1 (stereo unspecified)
The “Percent Effect” value of the first is lower: -3.79% for the first, 99.33% for the second.

First: COc1ccccc1CC1CCCN(CC(N)=O)C1 (stereo unspecified)
Second: COc1ccccc1CC1CCCN(C(=O)c2cn[nH]c2C)C1 (stereo unspecified)
The “Percent Effect” value of the first is higher: -5.386% for the first, -7.935% for the second.

First: c1ccn2cc(CN3CCCC(c4ccn[nH]4)C3)nc2c1 (stereo unspecified)
Second: O=C(O)c1ccccc1CN1CCCC(Cc2ccn[nH]2)C1 (stereo unspecified)
The “Percent Effect” value of the first is lower: 9.447% for the first, 106.4% for the second.

First: O=C1CCCN1CCN1CCCC(c2ccn[nH]2)C1 (stereo unspecified)
Second: CN(CC1(O)CCCN(CCC2CCCCC2)C1=O)C1CCOCC1 (stereo unspecified)
The “Percent Effect” value of the first is higher: 1.781% for the first, -1.971% for the second.

Going from `Cc1ccsc1[C@@H]1CCN(C(=O)c2ccc(-c3cc[nH]n3)cc2)C[C@H]1O` to `CN(C)C(=O)c1ccc(CNc2c(Cl)cccc2C#N)cc1`, the “Percent Effect” value falls from -2.8% to -8.933%.

Compared with `CCC(SC)C(=O)N1CCC(n2cccn2)CC1` (stereo unspecified), `CC(C)CN1C[C@H]2CCN(C(=O)C3CCCO3)CC[C@H]2S1(=O)=O` (stereo partly specified) is lower in “Percent Effect” value: -7.031% for the first, -18.66% for the second.

Going from `CN1C(=O)CC2(CCN(S(=O)(=O)c3cccs3)CC2)c2ccccc21` to `CN1C(=O)CC2(CCN(S(=O)(=O)N(C)C)CC2)c2ccccc21`, the “Percent Effect” value falls from 10.11% to -6.476%.

Compared with `COCCCNC(=O)C1(NC(=O)c2ccc3[nH]ncc3c2)CCCC1`, `CN(C)C(C(=O)NCC1(O)CCCCC1)c1cccc(F)c1` (stereo unspecified) is higher in “Percent Effect” value: -2% for the first, 11.81% for the second.

Going from `O=S(=O)(NCC1(O)CCOc2ccccc21)c1ccccc1Br` (stereo unspecified) to `O=C(NCC1(O)CCOC1)c1ccccc1Cl` (stereo unspecified), the “Percent Effect” value falls from 15.3% to -4.323%.

First: O=C(Nc1nnn[nH]1)c1ccc(-n2cccc2)c(F)c1
Second: Cn1ccc2c(-c3nccc(N)n3)ccnc21
The “Percent Effect” value of the first is higher: -12.4% for the first, -30.17% for the second.

First: O=C(COC1CCCC1)N1CCC(C(O)c2ccc(F)cc2)CC1 (stereo unspecified)
Second: O=C(COc1ccc(F)cc1)N1CCO[C@H]2[C@@H](OCC3CC3)CC[C@@H]21
The “Percent Effect” value of the first is lower: 6.854% for the first, 107% for the second.

First: COc1cccc(NC(C(N)=O)c2ccc(Br)cc2)c1 (stereo unspecified)
Second: CCNc1ccc(-c2ccnc3c2ccn3C)nn1
The “Percent Effect” value of the first is higher: 1.947% for the first, -1.559% for the second.

First: CCO[C@H]1CC[C@H]2[C@H]1OCCN2C(=O)COc1ccccc1
Second: CCO[C@H]1CC[C@H]2[C@@H]1OCCN2C(=O)COc1ccccc1
The “Percent Effect” value of the first is lower: 74.73% for the first, 94.92% for the second.

Compared with `COc1ccc(C(=O)N2CCO[C@H]3[C@H](OCC4CC4)CC[C@@H]32)cc1F`, `COc1cc(C(=O)N2CCO[C@H]3[C@H](OCC4CC4)CC[C@@H]32)ccc1F` is higher in “Percent Effect” value: -4.788% for the first, 35.93% for the second.

First: CCO[C@@H]1CC[C@H]2[C@H]1OCCN2C(=O)c1ccc(C)o1
Second: CCO[C@@H]1CC[C@H]2[C@H]1OCCN2C(=O)C1CCOCC1
The “Percent Effect” value of the first is lower: 0.08907% for the first, 0.9043% for the second.

Going from `CN(Cc1cnccn1)CC1CCOc2ccccc2C1` (stereo unspecified) to `CN(Cc1ccccc1)CC1CC2(CO1)CN(Cc1cnn(C)c1)C2` (stereo unspecified), the “Percent Effect” value falls from 5.577% to -2.148%.

Going from `CCC(C)CNc1ccc2oc(COC)nc2c1` (stereo unspecified) to `CCOCc1nnc(NCc2cccc(C)c2)o1`, the “Percent Effect” value falls from -9.605% to -20.23%.

First: CN1CCN(Cc2cnc3n2CCN(CCc2ccccc2)C3)CC1.O=C(O)C(F)(F)F.O=C(O)C(F)(F)F.O=C(O)C(F)(F)F
Second: CN1CCN(Cc2cnc3n2CCN(Cc2cccnc2)CC3)CC1.O=C(O)C(F)(F)F.O=C(O)C(F)(F)F.O=C(O)C(F)(F)F
The “Percent Effect” value of the first is higher: 127% for the first, 102.7% for the second.

First: COCC(=O)N1CCn2c(CN3CCN(C)CC3)cnc2C1.O=C(O)C(F)(F)F.O=C(O)C(F)(F)F
Second: Cc1noc(C)c1CN1CCn2c(CN3CCN(C)CC3)cnc2C1.O=C(O)C(F)(F)F.O=C(O)C(F)(F)F.O=C(O)C(F)(F)F
The “Percent Effect” value of the first is lower: -7.166% for the first, -4.762% for the second.

First: CNC(=O)c1cnc2n1CCN(Cc1cccnc1)C2.O=C(O)C(F)(F)F.O=C(O)C(F)(F)F.O=C(O)C(F)(F)F
Second: CN(C)S(=O)(=O)N1CC[C@H]2OCC[C@@]2(COc2cccnc2)C1.O=C(O)C(F)(F)F
The “Percent Effect” value of the first is lower: 0.3449% for the first, 7.883% for the second.

Going from `Cn1ccc2c(-c3cc(N)nc(N4CCOCC4)n3)ccnc21` to `CCc1cc(-c2ccnc3c2ccn3C)nc(N2CCOCC2)n1`, the “Percent Effect” value falls from 88.78% to 67.54%.

Going from `CCc1cc(N(C)Cc2ncc[nH]2)nc(N2CCOCC2)n1` to `CCOC(C)c1noc(CN2CCN(c3nnc(C)s3)CC2)n1` (stereo unspecified), the “Percent Effect” value rises from -9.08% to -0.8403%.

Going from `CN(C)c1cncc(-c2ccnc3c2ccn3C)n1` to `Cc1cnc(C(=O)N2C[C@H]3CC[C@@H]2CN(S(=O)(=O)N(C)C)C3)cn1`, the “Percent Effect” value rises from -34.59% to -4.38%.

Compared with `CN(C)S(=O)(=O)N1CCC(C)(c2ncc(C(N)=O)s2)CC1`, `CN(C)S(=O)(=O)N1CCCC(C)(c2ncc(C(N)=O)s2)C1` (stereo unspecified) is higher in “Percent Effect” value: 173.8% for the first, 191.5% for the second.

Going from `CN(C)S(=O)(=O)N1CCC[C@]2(C[C@@H](Oc3ccccn3)CO2)C1.O=C(O)C(F)(F)F` to `CN(C)C(C(=O)NCC1(O)CCCCC1)c1c(F)cccc1F` (stereo unspecified), the “Percent Effect” value falls from -2.011% to -3.857%.

Compared with `CCS(=O)(=O)N1CCN(C(=O)C(C)C)CC2(CC(=O)N(C)C2)C1` (stereo unspecified), `CN(C)C1(CNC(=O)C/C=C/c2ccc(F)cc2)CCOCC1` is higher in “Percent Effect” value: -2.529% for the first, 1.504% for the second.

Compared with `O=C(NCc1ccc(Cl)cc1Cl)NCC1(O)CCSC1` (stereo unspecified), `O=C(NCC1(O)CCC1)c1c(O)cc(Cl)cc1Cl` is higher in “Percent Effect” value: -14.06% for the first, 97.98% for the second.

Compared with `CN(C)C1(CNC(=O)c2c(O)cc(Cl)cc2Cl)CCOCC1`, `CN(C)C(C(=O)NCC1(N(C)C)CCOCC1)c1ccccc1F` (stereo unspecified) is lower in “Percent Effect” value: 85.78% for the first, -12.63% for the second.

`O=C(NCC1(O)CCC1)c1c(O)cc(F)cc1F` was tested, and the “Percent Effect” value was 120.5%.
